This is part of a sample that, as a whole, favours compounds with a hit. Of some 83,000 tested, about 20% had one in any assay.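 For each line, cells grew in 96-well plates with the test compound present at a single concentration for 48 hours.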 Values without a mark were called inactive. Active and inactive are the calls of the source. Rule for the calls: active = growth percent below 10; inactive = the rest.
Key:
Assay in all cases: NCI-60 one-dose screen, 48 h (100 = growth as untreated, 0 = no growth, -100 = all killed)
Conditions in all cases: 10 µM unless noted
T-47D breast = test system: T-47D breast
BT-549 breast = test system: BT-549 breast
MDA-MB-435 melanoma = test system: MDA-MB-435 melanoma
SW-620 colon = test system: SW-620 colon
MCF7 breast = test system: MCF7 breast
HCT-116 colon = test system: HCT-116 colon
HCC-2998 colon = test system: HCC-2998 colon
KM12 colon = test system: KM12 colon
MDA-MB-468 breast = test system: MDA-MB-468 breast

| Compound | growth (T-47D breast) | growth (BT-549 breast) | growth (MDA-MB-435 melanoma) | growth (SW-620 colon) | growth (MCF7 breast) | growth (HCT-116 colon) | growth (HCC-2998 colon) | growth (KM12 colon) | growth (MDA-MB-468 breast) |
| --- | --- | --- | --- | --- | --- | --- | --- | --- | --- |
| Cc1nc(Nc2ccccn2)sc1C(=O)CC(SCC(=O)Nc1ccc(Cl)cc1)c1ccccc1F (centres undefined) | -7.28% (active) | 24.2% | -60% (active) | 2.15% (active) | 13.2% | 4.66% (active) | 17.2% | -19.1% (active) |  |
| COc1cc(-c2nc3ccc(C)cc3[nH]2)ccc1OCc1nnc(-c2ccc(Br)cc2)o1 | -14.6% (active) | 23.8% | 46.1% | 35.5% | 12.8% | 11.5% | 58.7% | 37.7% | -34.3% (active) |
| CN(C)c1ccnc(CNCCSC2(c3ccccc3)c3ccccc3C=Cc3ccccc32)c1 | -32% (active) | -47.1% (active) | -86.3% (active) | -76.1% (active) | -75.8% (active) | -38.8% (active) | -77.3% (active) | -61% (active) |  |
| CCN1C(=O)N(CC)C2NNC(Sc3c(C(=O)O)c4ccccc4n(C4CCCC4)c3=O)=NC21 (centres undefined) | 61.4% | 6.1% (active) | -29.3% (active) | 30.6% | 16.6% | 4.07% (active) | 26.4% | 3.71% (active) |  |
| O=C(NN1C(=O)/C(=C/C=C/c2ccc([N+](=O)[O-])o2)SC1=S)c1ccc(Cl)cc1 | -91.2% (active) | -91.1% (active) | -86.2% (active) | -80.9% (active) | -60% (active) | -76.1% (active) | -96.2% (active) | -93% (active) |  |
| COc1c(F)ccc(C(=O)Nc2ccc3nc(NC(=O)C4CCCN(S(=O)(=O)c5ccc(Br)s5)C4)sc3c2)c1F (centres undefined) | 53.1% | 75.5% | 84.1% | 100% | 53.8% | 65.4% | 98.7% | 75% | 83.7% |
| Cn1cc(-c2cc(N)n3nc(-c4cn(C)c5ccccc45)cc3n2)c2cc(Br)ccc21 | -37.7% (active) | 38% | -72.6% (active) | -10.6% (active) | -74.1% (active) | -92.9% (active) | -70.2% (active) | -60.4% (active) | -24.9% (active) |
| CC(C)Sc1nc(NCCc2c[nH]c3ccccc23)c(C#N)c(-c2ccccc2)n1 | -9.65% (active) | 55.1% | 48.1% | -11.6% (active) | -22.5% (active) | 0.232% (active) | 4.86% (active) | 6.51% (active) | -4.09% (active) |
| Cc1ccccc1[C@H]1C(C(=O)c2ccc(Cl)cc2)C2(N[C@@H]1c1ccccc1)C(=O)Nc1ccc(Cl)cc12 (some centres undefined) | 13% | -29.4% (active) | -35.4% (active) | -9.32% (active) | -22.3% (active) | -84.6% (active) | -54.2% (active) | -24.3% (active) | -19.1% (active) |
| CC(=O)/C=C/c1cccc2c1C(=O)NC(C)(c1cc3cc(Br)ccc3oc1=O)N2 (centres undefined) | 32% | -8.15% (active) | 42.3% | 32.3% | 13.4% | 15.1% | 23.3% | 25.3% |  |
| Cn1cc(-c2cc(N)n3nc(-c4cn(C)c5ccccc45)cc3n2)c2cc(Cl)ccc21 | -30.9% (active) | 63% | -71.9% (active) | -35.3% (active) | -69.9% (active) | -89.1% (active) | -73% (active) | -50% (active) |  |
| O=[N+]([O-])c1ccc(/C=C/c2nc3ccccc3n3c(=S)[nH]nc23)cc1 | 67.5% | 59.1% | 82.8% | 87.3% | 51.2% | 70.6% | 93.4% | 79.3% |  |
| CN(C)c1nc(NCCNS(=O)(=O)c2ccc(C3=Nc4c(N)nc(N)nc4NC(c4ccc(Cl)cc4)C3)cc2)nc(Nc2ccc(F)cc2)n1 (centres undefined) | 33.8% | 15.4% | 32.3% | 33.4% | 2.35% (active) | 15.3% | -0.0718% (active) | 19.4% | -35.5% (active) |
| CCOC(=O)C(N=Nc1ccc(S(=O)(=O)N=C(N)N)cc1)C(C)=O (centres undefined) | 105% | 113% | 105% | 102% | 97.9% | 109% | 120% | 103% | 92.9% |
| NS(=O)(=O)c1ccc(NNC(=O)CCC(=O)c2ccccc2)cc1 | 87.5% | 104% | 105% | 102% | 90.5% | 99% | 109% | 104% | 93.3% |
| COc1cccc(-c2nc(Nc3ccc(S(N)(=O)=O)cc3)c3ccccc3n2)c1 | 20.9% | 54.5% | 38.8% | 36.1% | 19.8% | 32.2% | 6.44% (active) | 6.75% (active) |  |
| CCC(C)(C)c1ccc(OCCCCN2CCN(c3ccncc3)CC2)cc1 | -41.6% (active) | 27% | 39.2% | 2.87% (active) | -23.1% (active) | 8.09% (active) | -5.55% (active) | 37.4% | -67.2% (active) |
| NS(=O)(=O)c1ccc(N=Nc2c(O)n(CC(=O)Nc3ccccc3)c3ccccc23)cc1 | 60.8% | 25.5% | 9.55% (active) | -17.4% (active) | 14.9% | -45.3% (active) | 12.9% | 13.9% |  |
| Nc1cccc(SCc2cc3ccccc3[nH]c2=O)c1 | 33.3% | 46.7% | 30.5% | 23.5% | 37.4% | 50.3% | 26.8% | 0.625% (active) | 45.9% |
| CCCSc1nc(NCCc2c[nH]c3ccccc23)c(C#N)c(-c2ccccc2)n1 | 16.1% | 89.3% | 83.4% | 56.9% | 24.9% | 32% | 59.9% | 42.1% |  |
| O=C(Nc1cccc(-n2cnc3cc(-c4ccc(O)cc4)ccc32)c1)C1CC1 | 30.6% | 30.8% | -4.17% (active) | 38.2% | 24.9% | 9.12% (active) | 28.4% | 0.14% (active) | 21% |
| Clc1cccc(-c2ccc(OCCCN3CCN(c4ccncc4)CC3)cc2)c1 | -37.5% (active) | 20.4% | -51.6% (active) | -66.2% (active) | -61.4% (active) | -76.7% (active) | -91.5% (active) | -43.8% (active) |  |
| C#C[C@]1(O)CC[C@H]2[C@@H]3CC=C4c5sc(-c6ccc(O)c(O)c6)nc5CC[C@]4(C)[C@H]3CC[C@@]21C | -25.7% (active) | -93.3% (active) | -62.3% (active) | -76.6% (active) | -72.8% (active) | -88.8% (active) | -83.9% (active) | -76.3% (active) |  |
| N=C1N=C(SCc2nc3ccccc3[nH]2)NC(=O)/C1=C/c1ccc(Cl)cc1 | 93.2% | 114% | 102% | 98.5% | 96.9% | 105% | 109% | 104% | 116% |
| Cn1cc(NC(=O)c2cc(NC(=O)c3ccc(/C=C/c4ccccc4)cc3)cn2C)cc1C(=O)NCCCN1CCOCC1 | 46.4% | 71.7% | -73.1% (active) | -34% (active) | -84.8% (active) | -90.1% (active) | -80.1% (active) | -45.8% (active) | -61.3% (active) |
| N/C(=N\N=C\c1ccc([N+](=O)[O-])cc1)c1c(N)nc(=S)[nH]c1-c1ccc(Cl)cc1Cl | 95.3% | 75.6% | 108% | 108% | 88.2% | 85.2% | 106% | 108% |  |
| O=C1NC(=O)/C(=C/c2ccccc2OCc2cc3ccccc3nc2Cl)S1 | 75.3% | 78.7% | 101% | 109% | 74.3% | 108% | 114% | 85.2% |  |
| CCCCCCn1c(O)c(N=Nc2nc(-c3cc4ccccc4oc3=O)cs2)c2ccccc21 | -12% (active) | -20.5% (active) | 26.3% | 56.2% | -18% (active) | -51.7% (active) | 37.8% | 13.6% | 45.3% |
| CCS(=O)(=O)N1CCCC(C(=O)Nc2nc3ccc(NC(=O)c4ccc(F)c(OC)c4F)cc3s2)C1 (centres undefined) | 7.96% (active) | 13.2% | 53.8% | 88.7% | 30.1% | 41% | 86.9% | 61.6% |  |
| Cn1cc(-c2nnc(N)nc2-c2c[nH]c3ccc(F)cc23)c2cccnc21 | 40.7% | 34% | -21.8% (active) | 19.3% | 23.6% | 15.1% | 65.8% | 22.3% |  |

— PubChem BioAssay (NCI)
